Screening data: PubChem BioAssay, The Scripps Research Institute Molecular Screening Center
TEAD-YAP inh: TEAD-YAP interaction inhibition; inhibition, % at 9.12 µM; HEK-TIYL cells, TEAD-Gal4/YAP UAS-luciferase luminescence; actives 1.4% (n = 640,000); in the data active means inhibition above about 32%;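 further: 0% = median of test compound wells and 100% = reference inhibitor wells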
GPR151 ag: activates the human receptor GPR151; PathHunter beta-arrestin GPR151 cells, luminescence; activation, % at 11.2 µM; actives 1% (n = 650,000); AID 1508602; in the data active means activation above about 4.9%;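 further: 0% = median of compound wells and 100% = cells with positive control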
MITF primary: human MITF inhibition, primary screen; O75030; AlphaScreen MITF homodimerization, bead proximity signal; inhibition, % at 2.6 µM; actives 0.91% (n = 650,000); AID 1259374; in the data active means inhibition above about 50%;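 further: 0% = vehicle wells with protein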
FBW7 act: activators of human E3 ligase FBW7; AlphaScreen FBW7–phospho-cyclin E peptide binding, activator screen; normalized activity (activation), % at 26.1 µM; actives 0.13% (n = 650,000); in the data active means normalized activity above about 1.9%;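 further: purified mutant Fbw7 with reduced substrate affinity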
Target sequence (Q969H0 whole entry, looked up): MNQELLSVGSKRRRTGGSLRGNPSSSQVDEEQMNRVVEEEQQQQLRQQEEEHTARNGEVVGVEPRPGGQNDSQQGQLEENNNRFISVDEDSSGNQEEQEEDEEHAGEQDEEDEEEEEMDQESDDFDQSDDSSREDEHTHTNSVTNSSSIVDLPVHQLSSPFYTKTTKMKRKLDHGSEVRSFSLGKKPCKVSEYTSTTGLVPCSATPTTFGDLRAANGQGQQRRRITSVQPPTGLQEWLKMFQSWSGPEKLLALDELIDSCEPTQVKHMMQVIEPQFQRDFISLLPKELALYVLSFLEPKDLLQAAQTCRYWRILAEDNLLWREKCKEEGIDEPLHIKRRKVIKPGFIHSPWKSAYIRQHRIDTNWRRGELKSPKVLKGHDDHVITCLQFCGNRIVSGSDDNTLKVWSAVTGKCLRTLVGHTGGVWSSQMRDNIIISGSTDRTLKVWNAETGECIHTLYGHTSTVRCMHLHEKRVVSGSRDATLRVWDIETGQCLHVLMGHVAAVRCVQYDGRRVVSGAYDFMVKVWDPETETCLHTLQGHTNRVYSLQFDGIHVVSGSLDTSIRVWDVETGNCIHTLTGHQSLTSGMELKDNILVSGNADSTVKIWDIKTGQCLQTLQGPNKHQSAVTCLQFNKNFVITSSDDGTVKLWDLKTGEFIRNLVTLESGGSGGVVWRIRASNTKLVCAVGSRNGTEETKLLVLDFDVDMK
GPR151 confirm: confirmation of human GPR151 activators; shares compounds with GPR151 ag; GPR151 PathHunter beta-arrestin cells, luminescence, 90 min; % of EA-reagent control over plate median; activation, % at 11.2 µM; 6,700 tested, under 10 active; AID 1508609;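 active means mean percent activation across replicates above the confirmation screen cutoff of 4.91%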
GPR119 counter: GPR119 activation, counter-screen for GPR151 activators; activation, % at 11.2 µM; AID 1508611; GPR119 PathHunter beta-arrestin cells, luminescence, 90 min; 0 = compound-well median, 100 = enzyme-acceptor control; shares compounds with GPR151 ag; actives 0.3% (n = 6,700);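 active means mean percent activation in the counterscreen above 29.09%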;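 further: counterscreen on off-target GPR119 to flag nonselective hits from the GPR151 activator screen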
The depositor's hits bear a star; · = no result given. Sampled rows, rich in hits. Any-hit rate of the full collection: about 3.5%.

SMILES	TEAD-YAP inh	GPR151 ag	MITF primary	FBW7 act	GPR151 confirm	GPR119 counter
COc1ccc(OC)c(C2NC(=O)C(=O)/C2=C(/O)c2ccccc2)c1 (stereo not given)	3	0	5	0	·	·
O=S(=O)(Nc1ccc(Cl)cc1F)c1cnc[nH]1	-11	11*	3	0	1	12
CNCC(O)Cn1ccc2ccccc21 (stereo not given)	12	1	4	0	·	·
COc1ccc(NC(=O)CNC(=O)c2cccc(C)c2)cc1	-8	8.1*	-5	0	1	5
O=C(Cn1cncn1)c1ccc(Cl)cc1	-4	7.8*	0	0	-1	-2
CNC(=S)NNc1ccc(C(F)(F)F)cc1[N+](=O)[O-]	-13	0	1	0	·	·
COc1ccc(Cl)cc1NC(=O)CSc1nc(N)cc(N)n1	-8	0	0	0	·	·
CCC1CN(CCNC(=O)CC2CCCC2)Cc2cc(OC)ccc2O1 (stereo not given)	6	6.9*	-4	0	2	5
Cc1nn(CC(=O)OCC(=O)NC(=O)c2ccc(OC(F)F)cc2)c(C)c1[N+](=O)[O-]	0	6.6*	-11	0	1	5
CC(=O)Nc1nnc(SCC(=O)Nc2c(C)cc(C)cc2C)s1	1	1	7	0	·	·
CC12CCC(C(=O)NCc3ccccc3)(OC1=O)C2(C)C (stereo not given)	7	5.3*	-15	0	0	7
CC(C)c1c(-c2ccccc2)[n+](=O)c2c(n1[O-])CCCCC2	0	5.2*	-6	0	-1	3
CCOc1ccccc1OCCN[C@H](C)Cc1ccc(OC)c(S(N)(=O)=O)c1	-2	6.8*	-16	0	0	0
CCN1/C(=C/C(=C/c2sc3ccc(Cl)cc3[n+]2CC)C2CC2)Sc2ccc(Cl)cc21	30	-2	37	0	·	·
NC(=O)c1c(NC(=O)c2cccc3ccccc23)sc2c1CCC2	4	-1	17	0	·	·
O=C(COC(=O)c1ccc(S(=O)(=O)N2CCOCC2)cc1)Nc1ccc2c(c1)OCO2	-1	-2	4	0	·	·
CCOC(=O)N1CCN(C(=O)C(C)N(c2ccc(C)c(C)c2)S(C)(=O)=O)CC1 (stereo not given)	-10	1	-5	0	·	·
COCCn1c(C)cc(C2=NNC(=Nc3ccccc3)SC2)c1C	57*	11*	-4	0	1	2
Cc1ccc(S(=O)(=O)NCC(=O)NN=C2CCC(C)CC2)cc1 (stereo not given)	-1	6.5*	-12	0	-1	-15
O=C1N(C2Cc3ccccc3C2)C[C@@H]2C[C@@H](c3cccc(-n4cccn4)c3)N3CCC[C@@]123	1	6.3*	-6	0	1	1
O=C(Cn1cccc1)NCc1ccc(F)cc1	-13	0	3	0	·	·
CCOC(=O)/C(C#N)=C/c1cc(C)c(/C=C(\C#N)C(=O)OCC)cc1C	2	0	24	0	·	·
Oc1ccc(CNc2cccc(Br)c2)c2cccnc12	1	-1	27	-1	·	·
Cc1cccc(NC(=O)C2COc3ccccc3O2)n1 (stereo not given)	-30	1	7	0	·	·
COc1ccc(C(=O)Nc2ccc(C(=O)N/N=C/c3ccc(O)cc3O)cc2)cc1	-6	8.6*	-3	0	0	3
SMILES	TEAD-YAP inh	GPR151 ag	MITF primary	FBW7 act	GPR151 confirm	GPR119 counter
CC(C)CC(=O)N1CCC(C2(CCc3ccccc3)NC(=O)N(CCN(C)C)C2=O)CC1 (stereo not given)	9	-1	3	0	·	·
FC(F)(F)c1cccc(N2CCC(N=Cc3ccccn3)=N2)c1	-2	1	2	0	·	·
COc1ccc(S(=O)(=O)Nc2cccc(N(C)S(C)(=O)=O)c2)cc1OC	1	7.8*	-3	0	0	1
O=[N+]([O-])c1nn(-c2ccc(Cl)cc2)n(O)c1=Nc1ccc(Cl)cc1	7	-2	26	0	·	·
O=C(COc1ccccc1)NC(=S)Nc1ccccn1	0	6.6*	8	0	0	2
Cc1cc(S(=O)(=O)N2CCN(c3ccc(F)cc3)CC2)c(Cl)cc1Cl	-11	5.3*	5	0	1	5
COc1ccc(C(=O)CN2Cc3ccccc3C2=N)cc1OC	-84	0	12	0	·	·
CN(C)S(=O)(=O)Nc1ccc2c(c1)OCCO2	-13	1	-3	0	·	·
Cc1ccc2cccc(OS(=O)(=O)c3ccccc3C)c2n1	6	2	-4	1	·	·
CCOc1ccc(C)cc1S(=O)(=O)n1cnc2ccccc21	46*	5.8*	3	0	0	-4
COc1ccc(N2CCN(S(=O)(=O)c3ccccc3C(F)(F)F)CC2)cc1	2	5.1*	0	0	0	1
COCCNC(=O)Cc1ccc(F)cc1	-6	5.4*	0	0	0	-5
COc1ccccc1OCCn1cc(C(=S)N2CCOCC2)c2ccccc21	-5	0	15	0	·	·
CCN1CCN(C(=O)c2ccc(OC)c([N+](=O)[O-])c2)CC1	-5	7.4*	-11	0	-1	-6
CN(C)c1ncc(CN2CCN(CCc3ccccc3)C(CCO)C2)s1 (stereo not given)	10	9.8*	10	0	0	5
COCCNC(=O)C1CC(c2ccc(OC)c(OC)c2)=NO1 (stereo not given)	-2	0	-9	0	·	·
Cc1cc(C)n(CC(O)COc2ccc(C(=O)c3ccccc3)cc2)n1 (stereo not given)	-21	0	16	0	·	·
Cc1cc(NC(=O)c2ccc3c(c2)C(=O)N(c2ccc([N+](=O)[O-])cc2)C3=O)no1	8	5.7*	7	0	-1	3
Cc1ccc(C(=O)C2C(c3ccccc3F)NC(=O)NC2(O)C(F)(F)F)cc1 (stereo not given)	-2	6.9*	-6	0	1	6
CC(Oc1cccc(Br)c1)C(=O)Nc1ccc2c(c1)OCO2 (stereo not given)	0	5.4*	9	0	0	0
N#Cc1c(N)nc2c(c1-c1ccsc1)CCCC2	-1	5.0*	-11	0	0	-2
CCOC(=O)C1=C(C)N=c2s/c(=C\c3ccc(OCc4ccccc4)cc3)c(=O)n2C1c1ccc2c(c1)OCO2 (stereo not given)	-6	1	-1	0	·	·
